From PubChem BioAssay

Each compound was assayed on PRMT1 (protein arginine N-methyltransferase 1) (assay: small molecules binding arginine methyltransferase PRMT1 – biochemical, small-molecule microarray, 635 nm fluorescence, primary screen (AID 1088)). Settings: higher = more signal.

Row | SMILES | composite z-score
1 | O=c1cccc(CCc2ccccc2)o1 | 1.08
2 | COc1ccc([Si](C)(C)[C@H]2[C@H](CCn3cc(CCO)nn3)O[C@@]3(C(=O)N(Cc4ccc(N5CCOC5=O)cc4)c4ccccc43)[C@@H]2C)cc1 | 1.37
3 | C=CC[C@@H](OC(=O)Nc1ccc(OC)cc1)c1ccc(O)c2ccccc12 | 1.28
4 | CC(c1ccccc1)C(O)C1C=CC2C(=O)NC(=O)C2N1Nc1ccccn1 (stereo unspecified) | 1.43
5 | CC(C)CNC(=O)[C@@H]1c2ccccc2C(=O)N(Cc2cc(C(F)(F)F)cc(C(F)(F)F)c2)[C@H]1c1ccc(CO)cc1 | 0.457
6 | C[C@]1(C(=O)NCc2ccccc2)c2ccccc2C(=O)N(Cc2cc(F)cc(C(F)(F)F)c2)[C@H]1c1ccc(CO)cc1 | 0.113
7 | O=C1O[C@H](c2ccccc2)[C@H](c2ccccc2)N2[C@H]1[C@@H](C(=O)Nc1nc3ccccc3s1)[C@]1(C(=O)Nc3ccccc31)[C@H]2c1ccc(O)cc1 | 1.55
8 | CN(C)CCCNC(=O)[C@@]1(Cc2ccccc2I)c2ccccc2C(=O)N(Cc2ccccc2C(F)(F)F)[C@H]1c1ccc(CO)cc1 | 1.05
9 | CCCCCN1CC=CC23O[C@@H]4C=CCOC(=O)[C@@H]4[C@H]2C(=O)N(CCCO)[C@@H]3C1=O (stereo partly specified) | 1.55
10 | C=C(CCCC)/C(=C/C[C@H](OC(C)=O)c1ccc(CO)o1)c1cnc2ccccc2c1 | 1.43
11 | CC(C)NC(=O)[C@@]1(Cc2ccccc2I)c2ccccc2C(=O)N(Cc2ccccc2)[C@H]1c1ccc(CO)cc1 | 1.53
12 | O=C1C2C=CC(C(O)c3ccc(B(O)O)cc3)N(Nc3ccccc3)C2C(=O)N1c1ccccc1 (stereo unspecified) | -0.592
13 | O=C1C[C@]2(c3ccc([N+](=O)[O-])cc3)C(=O)N(CC(F)(F)F)c3cc(CO)ccc3[C@H]2N1CC12CC3CC(CC(C3)C1)C2 | 1.08
14 | N#Cc1ccc(NN2C(C(O)c3cccs3)C=CC3C(=O)N(c4ccccc4)C(=O)C32)cc1 (stereo unspecified) | 0.843
15 | COCCOC(=O)N1C(=O)[C@@]2(c3cc(C#CCNC(N)=O)ccc31)[C@H](C(=O)N1CCc3cc(OC)c(OC)cc3C1)[C@H]1C(=O)O[C@H](c3ccccc3)[C@H](c3ccccc3)N1[C@@H]2c1ccc(OCCO)cc1 | 1.08
16 | CC(=O)Nc1cc(Br)ccc1C(=O)O | 0.183
17 | C=CCOC(=O)[C@@H]1[C@H]2C(=O)O[C@H](c3ccccc3)[C@H](c3ccccc3)N2[C@H](c2ccc(OCCOC(=O)[C@@H]3C[C@@H]4C(=O)N[C@@H](Cc5ccccc5)C(=O)N4[C@@H]3c3cccc(OCCO)c3)cc2)[C@@]12C(=O)Nc1ccc(I)cc12 | 1.53
18 | [N-]=[N+]=NCc1ccccc1C[C@]1(C(=O)O)N=C(c2ccc(OCCCO)cc2)O[C@H]1c1ccccc1CN=[N+]=[N-] | 0.893

Row | SMILES | composite z-score
19 | NCCCCCNC(=O)[C@H]1C[C@H]2C(=O)NCC(=O)N2[C@H]1c1cccc(OCCO)c1 | 1.31
20 | COc1cc2c(cc1OC)CN(C(=O)[C@@H]1[C@H]3C(=O)O[C@H](c4ccccc4)[C@H](c4ccccc4)N3[C@H](c3ccccc3OCCO)[C@@]13C(=O)Nc1ccc(C#CCNC(N)=O)cc13)CC2 | 1.48
21 | C=C(COC)C(=O)CC[C@H](OC(C)=O)c1cccc(OCCO)c1 | 0.591
22 | CCOC(=O)C[C@H]1[C@H](OC(=O)Cc2ccc3c(c2)OCO3)[C@@H](NC(=O)C2CCCCC2)c2cc(OCCCO)ccc2N1C(=O)Cc1ccc(OC)cc1 | 1.19
23 | COCCOC(=O)N1C(=O)[C@@]2(c3cc(C#CCNC(N)=O)ccc31)[C@H](c1ccc(OCCO)cc1)N1[C@H](c3ccccc3)[C@H](c3ccccc3)OC(=O)[C@H]1[C@@H]2C(=O)N1CCc2cc(OC)c(OC)cc2C1 | 0.993
24 | COCCOC(=O)N1C(=O)[C@@]2(c3cc(C#CC4(O)CCCCCC4)ccc31)[C@H](C(=O)N1CCCCCCC1)[C@H]1C(=O)O[C@H](c3ccccc3)[C@H](c3ccccc3)N1[C@@H]2c1ccccc1OCCO | 1.48
25 | C=C(COC)/C(=C/C[C@H](OC(=O)c1ccncc1)c1cccc(OCCO)c1)c1cc(C(=O)OC)ccc1OC | 1.48
26 | COc1c(C)cc(-c2cc3c(c(-c4ccc(Oc5ccccc5)cc4)n2)[Si](C(C)C)(C(C)C)OC3)cc1C | -0.871
27 | CCOC(=O)C1=CCC(c2ccc(C#N)cc2)N(S(=O)(=O)c2ccc(C)cc2)C1 (stereo unspecified) | 1.11
28 | CCOC(=O)C1=C[C@@H](C(C)C)N(S(=O)(=O)c2ccc(C)cc2)[C@H]1c1ccc(C(C)C)cc1 | 1.25
29 | CCOC(=O)C1=CCC(C(C)(C)C)N(S(=O)(=O)c2ccc(C)cc2)C1 (stereo unspecified) | 1.54
30 | CCCCC=C[C@@H](NC(=O)c1ccco1)c1ccccc1 | -0.568
31 | CC(C)(C)N1CC=CC23O[C@@H]4C=CCOC(=O)[C@@H]4[C@H]2C(=O)N(CCCCCO)[C@@H]3C1=O (stereo partly specified) | -0.396
32 | O=C1C=CC(=O)[C@@H]2CC(COc3ccccc3)=C3[C@@H](CCc4ccccc4)OB(O)C[C@@H]3[C@H]12 | 0.702
33 | Cc1ccccc1C(O)C1C=CC2C(=O)N(C)C(=O)C2N1N1CCCCC1 (stereo unspecified) | 1.11
34 | CCOC(=O)C[C@H]1[C@H](OC(=O)c2ccc(C(=O)c3ccccc3)cc2)[C@@H](NC(=O)C2CCCCC2)c2cc(OCCCO)ccc2N1C(=O)c1ccccc1 | 1.55
35 | Cc1ccc(S[C@]2(C(=O)NCC(C)C)CC(=O)N(Cc3ccccc3Cl)[C@@H]2c2ccc(CO)cc2)cc1 | -0.446
36 | COc1cccc(C(=O)O[C@H]2CC[C@]3(C)C4=C(CCC3C2(C)C)[C@]2(C)CC[C@H]([C@H](C)CCCC(C)C)[C@@]2(C)CC4)c1 (stereo partly specified) | -0.0398
